Assays:
Experiment in all cases: PBM binding z-score (relative to random genomic background probes); higher = stronger binding; sequences stand for … in GC…GCGATTGACAGCGTAGAATGAAGG
[1] = test system: FXR:RXRa (NR concentration 270 nM, RXRa partner concentration 90 nM)
Method in brief: (§1)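 Binding buffer was PBS pH 7.4 with 2% milk, 0.02% Triton X-100, 1 mM DTT, 0.2 mg/mL BSA and 0.4 mg/ml salmon testes DNA. In it, ligand-free nuclear receptor dimers were incubated 1 h on custom Agilent 4×180K protein-binding microarrays carrying double-stranded probes. Antibodies against each partner (one per run) detected binding, and z-scores were calculated against random background probes after regression normalization of scanned fluorescence.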

[2] = test system: LXRa:RXRa (NR concentration 270 nM, RXRa partner concentration 90 nM)
Method in brief: as §1

[3] = test system: LXRa homodimer (NR concentration 270 nM)
Method in brief: as §1

[4] = test system: LXRb:RXRa (NR concentration 270 nM, RXRa partner concentration 90 nM)
Method in brief: as §1

[5] = test system: LXRb homodimer (NR concentration 270 nM)
Method in brief: as §1

[6] = test system: PPARa:RXRa (NR concentration 270 nM, RXRa partner concentration 90 nM)
Method in brief: as §1

[7] = test system: PPARg:RXRa (NR concentration 180 nM, RXRa partner concentration 90 nM)
Method in brief: as §1

[8] = test system: PPARg:RXRa 270nM:90nM, anti-RXR (NR concentration 270 nM, RXRa partner concentration 90 nM)
Method in brief: as §1

[9] = test system: PPARg:RXRa 30nM:10nM, anti-RXR (NR concentration 30 nM, RXRa partner concentration 10 nM)
Method in brief: as §1

[10] = test system: PPARg:RXRa 90nM:30nM, anti-RXR (NR concentration 90 nM, RXRa partner concentration 30 nM)
Method in brief: as §1

[11] = test system: PPARg:RXRa DBDmut IVT, anti-RXR (DBD mutation: RXRa K156A/R161A, NR concentration 270 nM, RXRa partner concentration 90 nM)
Method in brief: as §1

[12] = test system: PPARg:RXRa IVT, anti-PPARg (NR concentration 270 nM, RXRa partner concentration 90 nM)
Method in brief: as §1

[13] = test system: PPARg DBDmut:RXRa IVT, anti-PPARg (DBD mutation: PPARg1 K132A/R137A, NR concentration 270 nM, RXRa partner concentration 90 nM)
Method in brief: as §1

[14] = test system: PPARg DBDmut IVT, anti-PPARg (DBD mutation: PPARg1 K132A/R137A, NR concentration 270 nM)
Method in brief: as §1

[15] = test system: PPARg homodimer (NR concentration 180 nM)
Method in brief: as §1

[16] = test system: PXR:RXRa (NR concentration 270 nM, RXRa partner concentration 90 nM)
Method in brief: as §1

[17] = test system: PXR homodimer (NR concentration 270 nM)
Method in brief: as §1

[18] = test system: RARa:RXR (NR concentration 270 nM, RXRa partner concentration 90 nM)
Method in brief: as §1

[19] = test system: RARa homodimer (NR concentration 270 nM)
Method in brief: as §1

[20] = test system: RARb:RXRa (NR concentration 270 nM, RXRa partner concentration 90 nM)
Method in brief: as §1

Sequence	PBM binding z-score [1]	PBM binding z-score [2]	PBM binding z-score [3]	PBM binding z-score [4]	PBM binding z-score [5]	PBM binding z-score [6]	PBM binding z-score [7]	PBM binding z-score [8]	PBM binding z-score [9]	PBM binding z-score [10]	PBM binding z-score [11]	PBM binding z-score [12]	PBM binding z-score [13]	PBM binding z-score [14]	PBM binding z-score [15]	PBM binding z-score [16]	PBM binding z-score [17]	PBM binding z-score [18]	PBM binding z-score [19]	PBM binding z-score [20]
CCTGCCAGGTCATGGTCAGCTAATCTACAGTATG	3.97	3.04	-0.0461	2.28	-0.151	3.94	2.04	2.5	0.448	1.27	2.15	2.35	-0.561	-0.338	1.2	2.16	0.231	2.61	-0.0161	3.78
ATCTCAAGGTAACCAAGTTCAGTGAATGCCGAAC	0.76	1.12	0.681	0.656	0.916	0.956	0.372	0.412	0.204	0.378	0.508	1.32	0.386	0.953	0.654	2.82	3	1.14	0.198	1.62
ACCGACAGGTGAGTGAAGGTAACTCAGCTGGACG	0.184	-0.107	-0.658	-0.575	-0.831	0.00904	0.444	0.0898	-0.38	-0.0157	0.224	0.64	0.0319	-0.41	-0.391	-0.571	-0.481	-0.0449	-0.642	0.605
TCTCGCAGGCCAGAGGGTCACTCAAGAGGTACGG	1.04	1.1	-0.517	1.02	-1.09	2.32	0.92	1.95	2.05	1.91	0.998	0.394	-0.712	-0.719	0.381	1.62	-0.348	2.25	-0.311	2.45
CTACCAAGGTGAACAAGGTCGTTCATTACTATTC	2.27	3.01	1.12	2.9	0.239	3.12	1.29	1.56	0.212	0.958	4.04	2.99	0.407	0.669	1.03	3.55	3.05	2.7	0.251	2.38
ATCTCTACGTAAAGATAGTTCAGTGAATGCAAAT	-0.547	-0.0846	0.644	0.0178	0.419	-0.229	0.493	0.104	0.0785	0.04	-0.595	0.188	0.317	1.43	-0.705	0.115	0.219	-0.211	0.168	0.474
ACTATTAGTTGACTCAGGGCAACCGATACGACGC	0.117	0.225	0.326	0.195	0.862	0.023	0.893	0.163	0.201	0.123	0.402	0.739	1.01	1.08	0.52	0.329	0.569	0.544	0.791	0.893
ATCTCTAGGTAAAGATAGTTCAGTGATTGCAAAT	0.768	3.86	0.679	1.04	0.794	0.72	0.511	0.72	0.406	0.607	2.16	1.82	0.778	1.85	1.19	1.38	0.822	0.722	1.29	0.865
CGTCAAAGTTCGACTAAGGTAACGTAAAGCACGC	1.87	1.33	0.0441	1.16	0.121	1.88	1.33	2.15	0.439	1.37	0.0158	0.996	-0.0779	-0.2	1	2.49	0.543	1.92	0.582	2.49
CCTGCTAGGTCAATGGCCAGCTAAAGCAGCTCGC	3.11	2.72	-0.17	1.39	-0.454	2.73	1.84	2.65	0.293	1.8	4.15	3.04	-1.08	-1.25	0.733	0.566	-0.775	1.31	-0.563	3.73
TCATATAGGTATACAGGTGAAAGTCCGTAAGTTA	1.01	1.13	0.26	1.2	0.257	1.9	2.4	3.24	3.8	3.58	2.8	2.54	0.449	1.54	1.33	0.873	0.816	1.03	1.2	0.603
GCTTGTAGATCAAGGTTCAGAAAGACTAAGCTAA	-0.0392	0.122	0.0153	0.103	-0.768	2.44	4.87	5.28	3.39	5.82	1.07	1.53	0.321	-0.08	-0.171	0.124	-0.087	0.533	-0.997	0.339
GCTATTAGTTGAAAGGGCAACTGAATGATTCTCG	0.614	0.896	0.18	1.1	0.073	2.51	2.65	4.03	2.6	4.54	0.54	1.04	0.18	0.595	1.34	0.933	0.252	1.68	0.584	2.1
TAGCCTATGTCATGGGCCAGTATACCACGCGAAC	-0.15	-0.356	-0.253	-0.589	-0.827	-0.267	0.56	-0.0658	-0.369	-0.213	-0.759	0.165	-0.733	0.201	-0.377	-0.487	-0.151	0.249	-0.171	0.192
CCTGCTAGGTTATGGTCAGCTAATCTACAGTATG	-0.0301	-0.0994	-0.554	-0.211	-0.277	-0.0739	-0.279	-0.092	-0.295	-0.423	1.28	0.468	-0.113	0.438	-0.1	-0.197	-0.354	-0.233	0.0671	1
